# Unmarked numbers belong to inactive results. Active and inactive are the calls of the source.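 The calls were made as follows: active = fluorescence slope higher than the sample average by over 3 SD (cut at about -0.22 in these data, passing the limit was not always enough); inactive = the rest.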
# Biological target: Voltage-gated potassium channel subunit beta-2 (Rattus norvegicus) (UniProt P62483)
# Assay: KvBeta enzyme negative modulators, primary screen, biochemical, NADPH fluorescence (AID 622);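 also: slope of raw intensity against log time taken from 70 to 1610 s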
# Conditions: recombinant KvBeta, 4-cyanobenzaldehyde reduction, at 10 µM, hits give high values
# Sequence of Voltage-gated potassium channel subunit beta-2 (Rattus norvegicus) (P62483 whole entry, looked up): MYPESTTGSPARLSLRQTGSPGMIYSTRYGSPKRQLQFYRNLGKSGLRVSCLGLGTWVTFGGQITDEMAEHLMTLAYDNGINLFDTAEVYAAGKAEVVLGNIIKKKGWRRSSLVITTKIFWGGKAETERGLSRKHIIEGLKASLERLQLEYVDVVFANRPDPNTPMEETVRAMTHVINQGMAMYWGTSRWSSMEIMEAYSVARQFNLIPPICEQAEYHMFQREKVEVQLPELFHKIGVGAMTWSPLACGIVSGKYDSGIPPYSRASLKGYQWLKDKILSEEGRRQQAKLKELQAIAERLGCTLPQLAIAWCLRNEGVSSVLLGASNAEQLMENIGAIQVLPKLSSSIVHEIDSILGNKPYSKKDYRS
row,SMILES,fluorescence slope
1,O=C(NCCSc1c[nH]c2ccccc12)c1ccco1,-0.562
2,CCOC(=O)CSc1nc2cc(C(=O)N3CCC(C(N)=O)CC3)ccc2c(=O)n1-c1ccccc1,-0.37
3,Cc1cc2c(cc(C(=O)OCC(=O)NCc3cccs3)n2C(C)C)o1,-0.586
4,CC(=O)NC1CC2CCCC(C1)N2CC(=O)Nc1ccccc1 (stereo not given),-0.565
5,C=CCNc1oc(-c2cccc3ccccc23)nc1C#N,-0.0687 (active)
6,COC(=O)c1oc2ccc(Br)cc2c1NC(C)=O,-0.575
7,COc1ccc(CCNC(=O)CSc2nnc(CNc3ccc(Cl)cc3)o2)cc1OC,-0.594
8,CCCS(=O)(=O)C(=C1Nc2ccccc2N1)S(=O)(=O)CCC,-0.63
9,CCn1cc(C(=O)NCCC2=CCCCC2)c(=O)c2cc(S(=O)(=O)N(C)C)ccc21,-0.563
10,CCc1ccc(NC(=O)CS(=O)CC(=O)NC(C)CCc2ccco2)cc1 (stereo not given),-0.484
11,O=C(OCCN=C1NS(=O)(=O)c2ccccc21)C1CC(=O)N(c2ccc(Cl)cc2)C1 (stereo not given),-0.448
12,O=C(c1cccc(C(=O)N2CCN(c3ccc(F)cc3)CC2)c1)N1CCN(c2ccc(F)cc2)CC1,-0.438
13,CCOP(=O)(c1ccc(N(C)C)cc1)C(O)c1c(Cl)cccc1Cl (stereo not given),-0.521
14,CN1CCN(C(=O)C2(NC(=O)Nc3cccc(F)c3)CCCCC2)CC1,-0.596
15,CCCOC(=O)/C(C(N)=NCc1ccccc1)=C(\O)OCCC,-0.406
16,CC(=O)N1CCN(c2ccc(NC(=O)c3ccc(C(C)(C)C)cc3)cc2)CC1,-0.494
17,OC(CN1CCOCC1)Cn1c(-c2cccc(Cl)c2)nc2ccccc21 (stereo not given),-0.598
18,CCN(CC)C(=O)C1CCC(CNS(=O)(=O)c2cccc3cccnc23)CC1 (stereo not given),-0.497
19,CN(C)Cc1cn(CCC(=O)O)c2ccccc12,-0.481
20,CC(NS(=O)(=O)c1ccc(OCC(=O)N2CCOCC2)c(Cl)c1)c1ccccc1 (stereo not given),-0.409

row,SMILES,fluorescence slope
1,CCOc1ccc2nc(N3CCC(C(=O)N4CCN(C5CCCCC5)CC4)CC3)sc2c1,-0.553
2,O=C(O)CSC1CC(=O)N(c2ccc(Cl)c(Cl)c2)C1=O (stereo not given),-0.304
3,CCN(C(C)=O)c1nnc(CSc2nc3ccccc3s2)s1,-0.475
4,O=C(CNCCC1=CCCCC1)Nc1ccccc1N1CCCCC1,-0.581
5,COCC(C)NC(=O)CCS(=O)(=O)c1nc(-c2ccc(OC)cc2)cc(C(F)(F)F)n1 (stereo not given),-0.323
6,CSc1ccccc1NC(=O)C1CCCO1 (stereo not given),-0.429
7,O=C(CN(Cc1ccc(F)cc1)C(=O)Cn1nnc2ccccc21)NCC1CCCO1 (stereo not given),-0.434
8,O=C(CSc1nnc(-c2ccccc2)o1)N1CCc2ccccc2C1,-0.382
9,CCn1c(-c2cc(Br)ccc2O)n[nH]c1=S,-0.59
10,CCOC(=O)c1ccc(NS(=O)C23CC4CC(CC(C4)C2)C3)cc1 (stereo not given),-0.458
11,O=C1CCC(c2ccccc2)N1C(=O)c1cccnc1 (stereo not given),-0.512
12,CC1Cc2nc(SCC(N)=O)n(Cc3ccccc3)c(=O)c2S1 (stereo not given),-0.438
13,CCC(=O)Nc1cc(C)c(NC(=O)C23CC4CC(CC(C4)C2)C3)cn1,-0.479
14,O=C(c1ccc(Br)o1)N(Cc1ccccc1)c1ccccn1,-0.43
15,CCN1C(=O)/C(=C2\C=Cc3ccccc3N2CC)OC1=S,-0.334
16,COc1ccc(C)cc1S(=O)(=O)N(C)CC(=O)Nc1ccc2c(c1)OCCO2,-0.427
17,O=C(NC1CCCCC1)c1nc2c(nnn2Cc2ccccc2Cl)c(=O)[nH]1,-0.525
18,O=C(NCCN1CCOCC1)c1ccc2c(c1)N(Cc1ccccc1F)C(=O)CS2,-0.456
19,CN(C(=O)C1CCOC1)c1nnc(-c2cccnc2)s1 (stereo not given),-0.502
20,c1ccc(-c2nc3nonc3c3nc4ccccc4n23)cc1,-0.244

# Source: PubChem BioAssay
